# Hit rate of the full screen: of about 5,500 compounds, about 2,000 (36%) were called active. Not shown: some 18% with an inconclusive outcome. This is one part of the list. Unmarked numbers belong to inactive results. No stated cut-off is given here; in the data, active means normalized growth mostly below about 0.91 (no sharp cut-off); inconclusive means no clear call, values can overlap the other calls; inactive means mostly above about 0.92.
# Assay: chemical genetic growth profiling, strain panel (AID 1159580);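 further: tested at 20 µM; growth read once vehicle control cultures reached saturation at 30 °C; 1 = growth at the plate median or of vehicle wells; lower values mean less growth of the strain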
# Details: S. cerevisiae deletion strains, growth OD
# [1] = locus YAL013W, strain DEP1, hits give low values
# [2] = locus YBR229C, strain ROT2, hits give low values
# [3] = locus YDL101C, strain DUN1, hits give low values
# [4] = locus YDR150W, strain NUM1, hits give low values
# [5] = locus YEL061C, strain CIN8, hits give low values
# [6] = locus YGR078C, strain PAC10, hits give low values
# [7] = locus YHR030C, strain SLT2, hits give low values
# [8] = locus YHR087W, strain rtc3, hits give low values
# [9] = locus YJL187C, strain SWE1, hits give low values
# [10] = locus YJR043C, strain POL32, hits give low values
# [11] = locus YJR075W, strain HOC1, hits give low values
# [12] = locus YLR039C, strain RIC1, hits give low values
# [13] = locus YLR058C, strain SHM2 (second series), hits give low values
# [14] = locus YLR085C, strain ARP6, hits give low values
# [15] = locus YLR262C, strain YPT6, hits give low values
# [16] = locus YML094W, strain GIM5, hits give low values
# [17] = locus YMR219W, strain ESC1, hits give low values
# [18] = locus YMR263W, strain SAP30, hits give low values
# [19] = locus YNL153C, strain GIM3, hits give low values
# [20] = locus YNL298W, strain CLA4 (second series), hits give low values
# [21] = locus YNL322C, strain KRE1, hits give low values
# [22] = locus YNR030W, strain Alg12, hits give low values
# [23] = locus YOL006C, strain TOP1, hits give low values
# [24] = locus YPL055C, strain LGE1, hits give low values
# [25] = locus YPL241C, strain CIN2, hits give low values
# [26] = locus YPR135W, strain CTF4, hits give low values
structure (smiles),measurement,setting,value
COc1cc(/C=N\NC(=S)NC2CC3CCC2C3)cc(OC)c1OC (stereo unspecified),normalized growth,[1],0.985
same,normalized growth,[2],1.01
same,normalized growth,[3],1
same,normalized growth,[4],0.998
same,normalized growth,[5],0.994
same,normalized growth,[6],1
same,normalized growth,"locus YGR229C, strain SMI1, hits give low values",1
same,normalized growth,[7],0.816
same,normalized growth,[8],1.03
same,normalized growth,[9],0.996
same,normalized growth,[10],1.02
same,normalized growth,[11],1.05
same,normalized growth,[12],0.97
same,normalized growth,[13],1.02
same,normalized growth,[14],0.653 (active)
same,normalized growth,[15],1.05
same,normalized growth,[16],0.913
same,normalized growth,[17],1.02
same,normalized growth,[18],0.975
same,normalized growth,[19],1.01
same,normalized growth,[20],0.889
same,normalized growth,[21],1.01
same,normalized growth,[22],0.92
same,normalized growth,[23],0.51 (active)
same,normalized growth,[24],0.923
same,normalized growth,[25],0.898
same,normalized growth,[26],0.843
COc1cc(C=Nc2ccc(F)cc2)cc(OC)c1OC,normalized growth,[1],0.995
same,normalized growth,[2],0.978
same,normalized growth,[3],1
same,normalized growth,[4],0.896
same,normalized growth,[5],0.986
same,normalized growth,[6],1
same,normalized growth,[7],1.02
same,normalized growth,[8],1.01
same,normalized growth,[9],0.998
same,normalized growth,[10],1.01
same,normalized growth,[11],0.954
same,normalized growth,"locus YKL190W, strain CNB1, hits give low values",0.98
same,normalized growth,[12],0.983
same,normalized growth,[13],1.02
same,normalized growth,[14],0.965
same,normalized growth,[15],0.98
same,normalized growth,[16],0.988
same,normalized growth,[17],0.985
same,normalized growth,[18],1.01
same,normalized growth,"locus YMR307W, strain GAS1, hits give low values",0.938
same,normalized growth,[19],1.01
same,normalized growth,[20],1
same,normalized growth,[21],0.979
same,normalized growth,[22],0.979
same,normalized growth,[23],1
same,normalized growth,[24],1.02
same,normalized growth,[25],0.997
same,normalized growth,[26],1.11
S=C(N/N=C\c1cccs1)NC1CC2CCC1C2 (stereo unspecified),normalized growth,"locus YAR019C, strain CDC15, hits give low values",0.943
same,normalized growth,"locus YBL105C, strain PKC1, hits give low values",0.94
same,normalized growth,"locus YBR135W, strain CKS1, hits give low values",0.959
same,normalized growth,"locus YBR136W, strain MEC1, hits give low values",0.95
same,normalized growth,"locus YBR160W, strain CDC28, hits give low values",0.954
same,normalized growth,"locus YDL017W, strain CDC7, hits give low values",0.941
same,normalized growth,"locus YDL028C, strain MPS1, hits give low values",0.958
same,normalized growth,[3],0.952
same,normalized growth,"locus YDL108W, strain KIN28, hits give low values",0.951
same,normalized growth,"locus YDL132W, strain cdc53, hits give low values",0.96
same,normalized growth,"locus YDL214C, strain PRR2, hits give low values",0.913
same,normalized growth,"locus YDR052C, strain DBF4, hits give low values",0.945
same,normalized growth,"locus YDR054C, strain cdc34, hits give low values",0.928
same,normalized growth,"locus YDR226W, strain ADK1, hits give low values",0.937
same,normalized growth,"locus YDR477W, strain SNF1, hits give low values",0.91
same,normalized growth,"locus YER123W, strain YCK3, hits give low values",0.938
same,normalized growth,"locus YER133W, strain GLC7, hits give low values",0.905
same,normalized growth,"locus YFL009W, strain cdc4, hits give low values",0.934
same,normalized growth,"locus YFL029C, strain CAK1, hits give low values",0.94
same,normalized growth,"locus YFR003C, strain YPI1, hits give low values",0.951
same,normalized growth,"locus YFR019W, strain FAB1, hits give low values",0.956
same,normalized growth,"locus YFR028C, strain CDC14, hits give low values",0.944
same,normalized growth,"locus YGR040W, strain KSS1, hits give low values",0.909
same,normalized growth,"locus YGR052W, strain FMP48, hits give low values",0.921
same,normalized growth,"locus YGR092W, strain DBF2, hits give low values",0.794
same,normalized growth,[7],0.763 (active)
same,normalized growth,"locus YHR079C, strain IRE1, hits give low values",0.75
same,normalized growth,"locus YHR082C, strain KSP1, hits give low values",0.898
same,normalized growth,"locus YHR205W, strain SCH9, hits give low values",0.732
same,normalized growth,"locus YIL147C, strain SLN1, hits give low values",0.956
same,normalized growth,"locus YJL095W, strain BCK1, hits give low values",0.89
same,normalized growth,"locus YJL128C, strain PBS2, hits give low values",0.957
same,normalized growth,"locus YJL157C, strain FAR1, hits give low values",0.885
same,normalized growth,"locus YJR016C, strain ILV3, hits give low values",0.945
same,normalized growth,"locus YJR066W, strain TOR1 (second series), hits give low values",0.87
same,normalized growth,"locus YJR066W, strain TOR1, hits give low values",0.908
same,normalized growth,"locus YKL048C, strain ELM1, hits give low values",0.934
same,normalized growth,"locus YKL067W, strain YNK1, hits give low values",0.95
same,normalized growth,"locus YKL101W, strain HSL1, hits give low values",0.949
same,normalized growth,"locus YKL193C, strain SDS22, hits give low values",0.947
same,normalized growth,"locus YKL203C, strain TOR2, hits give low values",0.978
same,normalized growth,"locus YLR113W, strain HOG1, hits give low values",0.788 (active)
same,normalized growth,"locus YLR133W, strain CKI1, hits give low values",0.913
same,normalized growth,"locus YLR403W, strain SFP1, hits give low values",0.787
same,normalized growth,"locus YML070W, strain DAK1, hits give low values",0.927
same,normalized growth,"locus YMR001C, strain CDC5, hits give low values",0.944
same,normalized growth,"locus YMR205C, strain PFK2 (second series), hits give low values",0.946
same,normalized growth,"locus YMR277W, strain FCP1, hits give low values",0.946
same,normalized growth,"locus YNL006W, strain LST8, hits give low values",0.957
same,normalized growth,"locus YNL020C, strain ARK1, hits give low values",0.918
same,normalized growth,"locus YNL161W, strain CBK1, hits give low values",0.936
same,normalized growth,"locus YNL183C, strain NPR1, hits give low values",0.967
same,normalized growth,"locus YNL207W, strain RIO2, hits give low values",0.929
same,normalized growth,"locus YNL222W, strain SSU72, hits give low values",0.936
same,normalized growth,"locus YNL307C, strain MCK1 (second series), hits give low values",0.842
same,normalized growth,"locus YOL078W, strain AVO1, hits give low values",0.939
same,normalized growth,"locus YOL136C, strain PFK27, hits give low values",0.881
same,normalized growth,"locus YOR061W, strain CKA2, hits give low values",0.948
same,normalized growth,"locus YOR119C, strain RIO1, hits give low values",1.01
same,normalized growth,"locus YOR231W, strain MKK1, hits give low values",0.935
same,normalized growth,"locus YOR329C, strain SCD5, hits give low values",0.949
same,normalized growth,"locus YPL031C, strain PHO85, hits give low values",0.879
same,normalized growth,"locus YPL153C, strain RAD53, hits give low values",0.88
same,normalized growth,"locus YPL204W, strain HRR25, hits give low values",0.842
same,normalized growth,"locus YPL209C, strain IPL1, hits give low values",0.943
same,normalized growth,"locus YPL256C, strain CLN2, hits give low values",0.736 (active)
same,normalized growth,"locus YPR025C, strain CCL1, hits give low values",0.959
same,normalized growth,"locus YPR106W, strain ISR1, hits give low values",0.953
same,normalized growth,"locus YPR111W, strain DBF20, hits give low values",0.953
same,normalized growth,"strain NNK1, hits give low values",0.947
same,normalized growth,"strain TSCII, hits give low values",0.932

# — PubChem BioAssay AID1159580 (chemical genetic matrix, 2015)
